From PubChem BioAssay come the findings set out here.

Calls of active or inactive are those of the source.

Test [1] deals with Plasmodium falciparum Sir2 (PF13_0152, Sir2A). Briefly: pfSir2 binders on small-molecule microarrays, primary screen, biochemical, small-molecule microarray, 635 nm fluorescence (AID 1098).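 Note: score merges spot fluorescence intensity with its signal-to-noise ratio.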 To be noted: small-molecule microarray binding, fluorescence 635 nm; higher = more signal.
Test [2] is described as follows: small-molecule microarray binders of probe aDKK1, primary screen, biochemical, biotinylated probe, 635/667 nm fluorescence (AID 1099).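 Note: score merges 667nm spot fluorescence with signal to noise across triplicate slides.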 To be noted: higher = more signal.
The nature of test [3]: small-molecule microarray binders of probe aCHRDL2, primary screen, biochemical, biotinylated probe, 635/667 nm fluorescence (AID 1100). To be noted: higher = more signal.
Test [4] in a line: splicing luciferase reporter signal modulators, primary screen, spliceosome inhibition project, cell-based, HEK293, splice +/- reporter (AID 1101).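 Note: HEK293 cells carrying a splicing-competent luciferase reporter gene; test concentration not given here.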 To be noted: luminescence, 24 h, higher = more signal, called active from +8 up or from −8 down.
Test [5] has as its target Fibroblast growth factor 10 (Homo sapiens) (UniProt O15520). In words: FGF10 binders on small-molecule microarrays, primary screen, biochemical, small-molecule microarray, 635 nm fluorescence (AID 1102). To be noted: FGF10 binding, fluorescence 635 nm, higher = more signal.
Test [6] has as its system glycogen synthase kinase-3 (GSK3A per assay name; protocol says GSK3B). In words: GSK3 binders on small-molecule microarrays, primary screen, biochemical, small-molecule microarray, 635 nm fluorescence, GSK3A (AID 1103). Note: the record names both GSK3A and GSK3B. To be noted: small-molecule microarray binding, fluorescence 635 nm; higher = more signal.
Test [7] deals with Epidermal growth factor receptor (Homo sapiens) (UniProt P00533). In words: EGFR binders on small-molecule microarrays, primary screen, biochemical, small-molecule microarray, 635 nm fluorescence (AID 1104).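 Note: score merges 667 nm emission intensity with spot signal to noise over triplicate slides.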 To be noted: EGFR binding, higher = more signal.
The target in test [8] is Follistatin-related protein 3 (Homo sapiens) (UniProt O95633). In words: FSTL3 binders on small-molecule microarrays, primary screen, biochemical, small-molecule microarray, 635 nm fluorescence (AID 1105).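 Note: score merges emission near 667 nm and signal to noise per printed spot across three slides.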 To be noted: FSTL3 binding, higher = more signal.
For test [9], the target named is Dickkopf-related protein 1 (Homo sapiens) (UniProt O94907). Briefly: DKK1 binders on small-molecule microarrays, primary screen, biochemical, small-molecule microarray, 635 nm fluorescence scan (AID 1106).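 Note: score merges emission near 667 nm with signal to noise over three replicate slides.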 To be noted: DKK1 binding, higher = more signal.
For test [10], the system named is Inhibin beta A chain (activin A). Briefly: INHBA (activin A) binders on microarrays, primary screen, biochemical, small-molecule microarray, 635 nm fluorescence scan (AID 1107).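 Note: mouse activin A protein probed at 4.33 µg/mL on printed slides; score merges bound-protein fluorescence near 667 nm with spot signal-to-noise.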 To be noted: small-molecule microarray binding, higher = more signal.
Test [11] deals with Human papillomavirus type 1a protein E7 (residues 44-93). Briefly: HPV1a E7 fragment binders on microarrays, primary screen, biochemical, small-molecule microarray, residues 44-93, 635 nm fluorescence (AID 1108).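 Note: E7 fragment applied at 1 µg/mL in TBST for 1 h at 4 C; score combines spot fluorescence with its signal to noise ratio.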 To be noted: small-molecule microarray binding, fluorescence 635 nm; higher = more signal.
Test [12] can be described thus: modulators of HCV replicon luciferase signal, primary screen, HCV replication inhibitor project, Huh7 cells, luciferase reporter (AID 1109).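 Note: huh7 hepatoma cells harbouring a luciferase neomycin HCV replicon reporter; luciferase luminescence as measure of HCV replicon replication; test concentration not given here.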 To be noted: 48 h, higher = more signal. (In antiviral work, replicon cells carry a viral genome segment that copies itself.)
Test [13] deals with Left-right determination factor 2 (Homo sapiens) (UniProt O00292). In words: LEFTY2 binders on small-molecule microarrays, primary screen, biochemical, small-molecule microarray, 635 nm fluorescence scan (AID 1110). To be noted: LEFTY2 binding, higher = more signal.
For test [14], the target named is Calmodulin-1 (Homo sapiens) (UniProt P0DP23). In words: CALM1 binders on microarrays, EGTA buffer, profiling panel, biochemical, small-molecule microarray, Cy5-labelled CALM1 (AID 1111).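 Note: labelled calmodulin applied in Tris saline Tween buffer holding calcium plus EGTA and DTT.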 To be noted: Cy5-CALM1 binding fluorescence, higher = more signal.
The target is the same in test [15]. Briefly: calcium-bound CALM1 binders on microarrays, profiling panel, artefact control for SMM control-protein annotation, biochemical, small-molecule microarray, Cy5-labelled CALM1, plus calcium (AID 1112).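 Note: score merges spot fluorescence with signal to noise from triplicate slides.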 To be noted: Cy5-CALM1 binding fluorescence, higher = more signal.
Test [16] can be described thus: small-molecule microarray binders of probe aWnt5a, primary screen, biochemical, biotinylated probe, 635/667 nm fluorescence (AID 1113).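 Note: score merges 667 nm fluorescence intensity with signal-to-noise per printed feature.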 To be noted: higher = more signal.
A short description of test [17]: small-molecule microarray binders of probe aShh, primary screen, biochemical, biotinylated probe, 635/667 nm fluorescence (AID 1114).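 Note: probe is biotin-labelled aShh protein from a stem cell growth factor screen; measures binding of labelled protein to compounds printed on the slide; score merges feature fluorescence at 667 nm with signal-to-noise.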 To be noted: higher = more signal.
Test [18] in a line: small-molecule microarray binders of probe aNog, primary screen, biochemical, biotinylated probe, 635/667 nm fluorescence (AID 1115).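 Note: probe is biotinylated aNog protein used at 0.15 µg/mL for 1 h at 4 C; z-score combines 667 nm fluorescence of each spot with its signal to noise.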 To be noted: higher = more signal.
Test [19] addresses Torsin-1A-interacting protein 1 (Homo sapiens) (UniProt Q5JTV8). In words: LAP1 binders from COS7 cell lysate, primary screen, small-molecule microarray, 635/667 nm fluorescence (AID 1116). To be noted: COS7-hLAP1 lysate binding, 635 nm fluorescence, higher = more signal.
Test [20] concerns the target Alpha-bungarotoxin (Bungarus multicinctus) (UniProt P60615). Briefly: alpha-bungarotoxin binders on microarray, profiling panel, artefact control for SMM control protein annotation, biochemical, small-molecule microarray, Alexa647 label, 635/667 nm fluorescence (AID 1117). To be noted: alpha-BTX-A647 binding fluorescence, higher = more signal.

Chain of Dickkopf-related protein 1 (Homo sapiens) (O94907 whole entry, looked up): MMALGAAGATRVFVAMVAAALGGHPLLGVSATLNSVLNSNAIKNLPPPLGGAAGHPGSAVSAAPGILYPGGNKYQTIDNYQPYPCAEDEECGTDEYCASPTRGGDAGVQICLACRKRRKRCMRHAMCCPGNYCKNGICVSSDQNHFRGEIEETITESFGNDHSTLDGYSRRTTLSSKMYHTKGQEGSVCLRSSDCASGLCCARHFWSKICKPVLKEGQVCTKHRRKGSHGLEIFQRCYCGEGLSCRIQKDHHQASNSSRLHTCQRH
Chain of Fibroblast growth factor 10 (Homo sapiens) (O15520 whole entry, looked up): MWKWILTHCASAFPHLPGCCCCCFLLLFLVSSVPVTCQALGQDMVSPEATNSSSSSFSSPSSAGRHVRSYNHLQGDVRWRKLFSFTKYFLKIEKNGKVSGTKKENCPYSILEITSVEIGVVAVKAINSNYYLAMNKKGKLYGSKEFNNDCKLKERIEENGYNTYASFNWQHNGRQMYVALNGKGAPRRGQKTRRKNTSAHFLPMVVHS
Chain of Alpha-bungarotoxin (Bungarus multicinctus) (P60615 whole entry, looked up): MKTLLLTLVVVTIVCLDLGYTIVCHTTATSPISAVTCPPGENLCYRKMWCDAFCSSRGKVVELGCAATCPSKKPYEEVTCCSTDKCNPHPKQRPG
Chain of Follistatin-related protein 3 (Homo sapiens) (O95633 whole entry, looked up): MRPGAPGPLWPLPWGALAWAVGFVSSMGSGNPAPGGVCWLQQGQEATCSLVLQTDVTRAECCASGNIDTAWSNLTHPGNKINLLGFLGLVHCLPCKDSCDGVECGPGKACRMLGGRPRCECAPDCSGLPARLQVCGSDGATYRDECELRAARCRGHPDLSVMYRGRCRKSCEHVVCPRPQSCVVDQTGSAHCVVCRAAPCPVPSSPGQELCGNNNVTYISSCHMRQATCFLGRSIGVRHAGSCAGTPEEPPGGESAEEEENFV
Chain of Epidermal growth factor receptor (Homo sapiens) (P00533 whole entry, looked up): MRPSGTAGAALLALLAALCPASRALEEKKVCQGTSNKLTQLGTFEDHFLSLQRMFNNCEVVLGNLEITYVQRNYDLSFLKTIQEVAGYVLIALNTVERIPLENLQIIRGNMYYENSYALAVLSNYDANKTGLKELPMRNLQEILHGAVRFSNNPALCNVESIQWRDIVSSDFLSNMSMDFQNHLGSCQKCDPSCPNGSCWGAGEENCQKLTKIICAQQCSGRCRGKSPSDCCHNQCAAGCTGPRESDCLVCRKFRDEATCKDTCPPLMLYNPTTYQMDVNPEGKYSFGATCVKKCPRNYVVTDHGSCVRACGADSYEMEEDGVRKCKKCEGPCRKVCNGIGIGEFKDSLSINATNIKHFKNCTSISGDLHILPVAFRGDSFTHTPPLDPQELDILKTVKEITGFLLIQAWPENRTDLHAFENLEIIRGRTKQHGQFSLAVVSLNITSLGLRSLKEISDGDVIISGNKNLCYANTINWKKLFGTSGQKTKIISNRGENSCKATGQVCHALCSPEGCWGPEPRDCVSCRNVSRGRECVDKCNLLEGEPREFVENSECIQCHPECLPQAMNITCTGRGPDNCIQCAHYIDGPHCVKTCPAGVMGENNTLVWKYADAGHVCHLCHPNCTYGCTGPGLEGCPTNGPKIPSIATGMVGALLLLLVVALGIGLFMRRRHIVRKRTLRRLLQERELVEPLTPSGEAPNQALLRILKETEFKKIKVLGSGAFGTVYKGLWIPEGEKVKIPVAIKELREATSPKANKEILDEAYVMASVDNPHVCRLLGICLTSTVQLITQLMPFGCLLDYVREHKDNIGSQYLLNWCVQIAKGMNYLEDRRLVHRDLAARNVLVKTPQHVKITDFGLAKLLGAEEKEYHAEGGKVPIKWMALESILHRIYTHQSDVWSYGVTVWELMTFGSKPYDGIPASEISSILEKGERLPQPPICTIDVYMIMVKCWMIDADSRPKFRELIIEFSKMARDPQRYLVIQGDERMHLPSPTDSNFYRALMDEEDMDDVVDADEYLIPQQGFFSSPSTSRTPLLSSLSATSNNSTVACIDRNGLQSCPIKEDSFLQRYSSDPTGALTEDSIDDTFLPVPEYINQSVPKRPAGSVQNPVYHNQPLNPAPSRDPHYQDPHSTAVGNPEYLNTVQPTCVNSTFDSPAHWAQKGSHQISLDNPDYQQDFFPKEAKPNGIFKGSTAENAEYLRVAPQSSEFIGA
Chain of Left-right determination factor 2 (Homo sapiens) (O00292 whole entry, looked up): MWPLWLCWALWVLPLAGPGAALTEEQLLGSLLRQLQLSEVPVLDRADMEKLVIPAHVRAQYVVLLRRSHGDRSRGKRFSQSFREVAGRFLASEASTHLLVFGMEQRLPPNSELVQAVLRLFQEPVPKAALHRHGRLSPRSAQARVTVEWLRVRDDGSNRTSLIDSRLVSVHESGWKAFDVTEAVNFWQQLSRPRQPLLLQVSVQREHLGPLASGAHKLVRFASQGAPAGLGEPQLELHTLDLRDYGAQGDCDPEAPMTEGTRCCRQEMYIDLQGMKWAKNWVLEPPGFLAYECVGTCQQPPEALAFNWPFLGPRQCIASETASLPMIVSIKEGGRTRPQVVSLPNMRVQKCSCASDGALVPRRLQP
Chain of Torsin-1A-interacting protein 1 (Homo sapiens) (Q5JTV8 whole entry, looked up): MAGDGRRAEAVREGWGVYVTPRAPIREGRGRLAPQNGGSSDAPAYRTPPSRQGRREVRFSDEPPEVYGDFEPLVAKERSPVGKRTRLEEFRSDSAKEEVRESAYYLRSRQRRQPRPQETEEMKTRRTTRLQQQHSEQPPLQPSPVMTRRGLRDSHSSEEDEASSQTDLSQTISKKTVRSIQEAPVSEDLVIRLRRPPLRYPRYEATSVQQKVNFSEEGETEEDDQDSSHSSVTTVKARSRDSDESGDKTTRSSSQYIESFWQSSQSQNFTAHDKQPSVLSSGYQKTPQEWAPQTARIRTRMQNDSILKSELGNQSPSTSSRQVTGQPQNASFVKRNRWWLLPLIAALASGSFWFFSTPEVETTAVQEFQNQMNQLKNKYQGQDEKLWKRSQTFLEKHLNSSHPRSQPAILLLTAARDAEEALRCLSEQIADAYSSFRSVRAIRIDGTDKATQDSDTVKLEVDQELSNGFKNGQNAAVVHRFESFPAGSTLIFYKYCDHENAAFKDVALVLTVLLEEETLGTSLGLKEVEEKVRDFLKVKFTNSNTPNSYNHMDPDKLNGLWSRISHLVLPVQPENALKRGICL

In the case of `CS(=O)(=O)CCOC(=O)C1=CC(c2ccc(CO)cc2)=CC(C2CC2)N(Cc2cc3c(cc2Br)OCO3)C=C1C(=O)OCCS(C)(=O)=O` (stereo not given), the composite z-score in test [1] stood at 0.848; in test [2], 0.296; in test [3] it was 0.351; in test [5], 1.08; in [6], 1.18; in [7] it was 0.425. In addition, the composite z-score in [8] was determined as 0.932; in test [9], 0.391; in test [10], 0.701; in [11], 1.41; in test [13], 0.462; in test [14], 1.38. The composite z-score in test [15] was 0.23; in test [16], -0.0124; in [17], 0.171; in [18], 0.446; in test [19], 1.18; in [20], 1.77. Besides, the z-score in test [4] was 0.883 (inactive); in [12], -2.3.

Regarding `O=C(O)[C@@]1(Cc2ccccc2)N=C(c2ccc(OCCCO)cc2)O[C@H]1c1ccccc1`, the composite z-score in test [1] was 1.03; in test [2], 0.116; in [3], 0.614; in [5], 0.252; in test [6], -0.11; in test [7], -1.02. The composite z-score was 0.0206 in test [8]; -0.872 in [9]; 0.779 in [10]; 0.843 in test [11]; -1.13 in [13]; 0.102 in [14]. Further, the composite z-score was 1.07 in test [15]; -0.0179 in test [16]; 0.216 in test [17]; 0.966 in test [18]; -0.514 in [19]; 1.07 in test [20]. The z-score in test [4] was -0.674 (inactive); in test [12], -0.0284.

As for `Cc1ccc([C@H]2[C@H](C(=O)O)[C@H](Sc3ccccc3)[C@@H](C(C)C)N2S(=O)(=O)c2ccc(C)cc2)cc1`, the composite z-score in [1] was 0.587; in test [2], -0.403; in test [3], 0.355; in [5], 0.95; in [6], 1.22; in [7] it was 0.151. For the same compound, the composite z-score in test [8] came to 0.905; in [9] it was 0.168; in [10], 0.417; in test [11], 1.41; in test [13] it was 0.314; in test [14], 1.36. Also, the composite z-score is 0.904 in [15]; 0.0718 in test [16]; -0.0709 in test [17]; -0.528 in [18]; 0.759 in test [19]; 0.715 in test [20]. Further, the z-score in [4] is 0.27 (inactive); in test [12] it was -0.981.

In the case of `COc1ccc(C(=O)Nc2cccc(CN3C(=O)[C@@]4(O[C@@H](CCn5cc(CCO)nn5)[C@H]([Si](C)(C)c5ccc(OC)cc5)[C@H]4C)c4ccccc43)c2)cc1`, the composite z-score was 0.758 in test [1]; -0.111 in test [2]; 0.124 in test [3]; 0.997 in test [5]; 1.17 in [6]; 0.558 in [7]. Also, the composite z-score in [8] was 1.38; in test [9], 0.851; in [10], 1.4; in test [11], 1.37; in test [13], 0.714; in [14], 0.468. Besides, the composite z-score is 0.308 in [15]; -0.0403 in test [16]; 0.13 in [17]; 0.153 in test [18]; 0.602 in test [19]; 1.6 in test [20]. For the same compound, the z-score was -1.16 (inactive) in test [4] and -5.15 in test [12].

For the compound `CC(=CC1CCCCC1)[C@@H](NC(=O)c1ccc(C(F)(F)F)cc1)c1ccc(-c2ccccc2)cc1`, the composite z-score in test [1] is -0.0411; in test [2], 0.41; in [3] it was 0.848; in test [5] it was -0.394; in test [6], -0.988; in test [7] it was -0.365. For the same compound, the composite z-score was 0.138 in test [8]; -0.0349 in test [9]; 1.03 in [10]; -0.778 in [11]; -0.886 in [13]; 0.605 in test [14]. In addition, the composite z-score is 0.636 in [15]; -0.0735 in test [16]; 0.151 in test [17]; 0.506 in [18]; -0.204 in [19]; 0.48 in test [20]. Besides, the z-score is -0.423 (inactive) in [4] and -1.04 in test [12].

For `COCCOC(=O)N1C(=O)[C@@]2(c3cc(C#CCNC(N)=O)ccc31)[C@H](C(=O)N1CCc3cc(OC)c(OC)cc3C1)[C@H]1C(=O)O[C@H](c3ccccc3)[C@H](c3ccccc3)N1[C@@H]2c1ccc(OCCO)cc1`, the composite z-score is 1.06 in test [1]; -0.0141 in [2]; -0.053 in [3]; 1.28 in test [5]; -0.08 in test [6]; 0.528 in test [7]. Besides, the composite z-score turned out to be 1.17 in [8]; 0.529 in test [9]; 0.886 in [10]; 0.581 in test [11]; 0.556 in test [13]; 0.432 in [14]. Besides, the composite z-score in [15] was -0.178; in test [16], -0.0236; in test [17], 0.0637; in test [18], -0.794; in test [19], 0.5; in test [20] it was 0.399. The z-score in [4] is -0.0304 (inactive); in test [12], -0.45.

As for `C=C(COC)C(=O)CC[C@@H](OC(=O)c1cccnc1)c1ccc(CO)o1`, the composite z-score in test [1] was 0.691; in [2] it was -0.2; in [3], -0.237; in test [5] it was 0.0396; in test [6] it was 0.457; in [7], 0.182. Moreover, the composite z-score in test [8] was 0.916; in test [9], 0.611; in test [10], 1.58; in test [11] it was 0.369; in test [13], 0.355; in [14], -0.0743. Further, the composite z-score is -0.116 in test [15]; -0.1 in test [16]; -0.0977 in test [17]; 0.094 in [18]; 0.424 in test [19]; 0.285 in test [20]. For the same compound, the figures for the z-score in test [4] and in [12] were 1.86 (inactive) and -0.778, respectively.
